# ChEMBL document CHEMBL3988442, “University of Dundee, Small-Polar-MMV Screening Library” (2021)
# Among all 48,000 compounds or so, about 13,000 (27%) showed an effect of 50% or more. Some of the results follow.
# System: Wolbachia pipientis
# Assay: Anti-Wolbachia Cell-Based Screen
# Assay type: functional
# Set-up: scale not given: in the data most compounds retested in dose-response had high values
# Details: 5 µM
row,Structure (SMILES),Percent Effect [%]
1,CNC(=O)C(NC(=O)c1c(C)noc1C)c1ccc(F)c(F)c1 (stereo unspecified),1.933
2,CCC1c2ccccc2CCN1C(=O)c1ccnc(C(=O)OC)c1 (stereo unspecified),-12.45
3,Cc1ccc(C(=O)N2CCCC(Nc3ccc(F)cc3)C2)cc1 (stereo unspecified),-37.46
4,COCC1c2nnn(CC3CC3)c2CCN1C(=O)c1cnccn1 (stereo unspecified),-15.7
5,Cc1cc(CNC(=O)c2ccc(C(C)N3CCCCC3)o2)[nH]n1 (stereo unspecified),-3.545
6,CCN(C1CCS(=O)(=O)C1)S(=O)(=O)c1cccc2cc(C)cnc12 (stereo unspecified),2.36
7,CC(C)C(=O)NCc1ccccc1NS(=O)(=O)c1ccccc1,-3.24
8,COc1ccc(C2=CCN(C(=O)C3CCCN(C(N)=O)C3)CC2)cc1 (stereo unspecified),7.391
9,CCn1cnnc1CNC(=O)c1cc(Cl)ccc1O,6.278
10,Cc1nnc(N2C[C@H](OCCCn3cccn3)[C@H]3OCCC[C@H]32)s1,1.098
11,O=C(CC1CCN(c2cccnn2)CC1)Nc1nncs1,96.76
12,CC(=O)N1C[C@H]2CNC[C@@]2(C(=O)NCCOc2ccccc2F)C1,-24.48
13,CC(c1cccc(-c2nccn2CCc2ccccn2)c1)N(C)C (stereo unspecified),15.78
14,CC(C)c1nc(CN(C)C(=O)CCNC(=O)c2ccccc2F)no1,-5.471
15,O=C(CN(Cc1ccccc1)CC1CCOCC1)NC(=O)NC1CC1,17.45
16,CN1CCC(Cc2nc(-c3cnccn3)n(Cc3ccccc3)n2)CC1,21.66
17,CC(C)c1nccn1C1CCCN(C(=O)c2cc(C(N)=O)cs2)C1 (stereo unspecified),117.7
18,Cc1noc([C@@H]2C[C@H](NC(=O)Nc3ccccc3)CN2C)n1,1.901
19,CCOc1ccc(NC(=O)N(CCC#N)Cc2ccccn2)cc1F,-26.47
20,O=C(N[C@@H]1CN(c2ncccn2)C[C@@H]2CCCO[C@@H]21)c1cccnc1.O=C(O)C(F)(F)F.O=C(O)C(F)(F)F,-5.975
21,Cc1nnnn1CCC(=O)N1CCC2(CCC(=O)N(CC3CC3)C2)CC1,115.6
22,CS(=O)(=O)N1C[C@@H]2COC[C@@H](CC(=O)N3CCCCO3)[C@@H]2C1,-9.378

row,Structure (SMILES),Percent Effect [%]
1,CCn1nc(C)c(NC(=O)C(C)C)c1C,-2.093
2,COC(=O)C1=NOC(Cc2cc(OC)c3c(c2)OCO3)C1 (stereo unspecified),94.65
3,N#Cc1cccnc1NCCNC(=O)N1CCSCC1,-7.557
4,CCN(CC)C(=O)[C@@H]1C[C@@H](N)CN1c1nc(N2CCCC2)nc(C)c1C,-2.729
5,CN(C)C1CCCN(C(=O)c2cccc(-c3ncc[nH]3)c2)CC1 (stereo unspecified),2.392
6,CCOc1cc(CNC(C)c2sccc2C)ccn1 (stereo unspecified),3.225
7,O=C1CC2(CCN(C(=O)Cc3cc4c(cc3Cl)OCCO4)C2)C(=O)N1 (stereo unspecified),-1.867
8,Cc1c(CNC(=O)c2cn(CCC3CCCCN3)nn2)cnn1C (stereo unspecified),10.08
9,Cc1cc(C2CCCN(C(=O)c3cnccn3)C2)ccn1 (stereo unspecified),-6.489
10,COc1ccc(NC(=O)c2nc3ccccc3n(C)c2=O)cc1OC,120.1
11,Cc1ccc(CN2CCCC(c3cncc(C)n3)C2)cn1 (stereo unspecified),118.4
12,Cn1c(CN2CCN(CC3CCCO3)CC2)nc2ccccc21 (stereo unspecified),-23.45
13,CC(Cc1ccco1)NC(=O)C1=NN(c2ccccc2)C(=O)CC1 (stereo unspecified),-5.577
14,Cc1cccc(-c2nnc(C(C)NCCn3cc(C)cn3)o2)c1 (stereo unspecified),-10.86
15,Cc1sc(NC(=O)CN(C)S(C)(=O)=O)c(C#N)c1C,5.3
16,CCC(=O)N1CCCC(C(=O)NCc2noc(Cc3ccccc3)n2)C1 (stereo unspecified),1.423
17,Cc1oc(-c2ccoc2)nc1CN1CCCCC1CCn1cccn1 (stereo unspecified),3.711
18,CN1CC(c2ccccc2)CC2(CCN(Cc3ncc[nH]3)CC2)C1 (stereo unspecified),-21.2
19,COc1cccc(C2CCN(c3ccc4cc[nH]c4n3)C2)c1OC (stereo unspecified),-24.45
20,CN1CCC(c2nnc(CN3CCCC3)n2C2CC2)CC1,3.888
21,CN(C)Cc1cnc(C2CCN(C(=O)c3cccc(F)c3)C2)[nH]1 (stereo unspecified),98.09
22,CC(C)c1ncc2c(n1)CN(Cc1nc3c(F)cccc3[nH]1)CC2,-0.8884

row,Structure (SMILES),Percent Effect [%]
1,CNS(=O)(=O)c1cccc(CNC(=O)CCc2ccsc2)c1,10.65
2,CCCNc1ncc(CN2CCN(C)C(=O)C2C)cn1 (stereo unspecified),-4.636
3,Cc1ccc([C@@H]2CN(S(=O)(=O)c3cccs3)C[C@H]2N(C)C)cc1,-8.469
4,Cc1cnn(CC2CCCN2C(=O)c2cc(O)nc3ccccc23)c1 (stereo unspecified),145.5
5,O=C(Nc1c(F)cccc1Oc1ccccc1)C1CCS(=O)(=O)C1 (stereo unspecified),2.058
6,CN(C)CCN1CC(C(=O)NCc2ccc(C#N)cc2)CC1=O (stereo unspecified),-12.86
7,CCOC(=O)C1CN(C(=O)COC)Cc2ncn(CC)c21 (stereo unspecified),-5.507
8,CC(C)Cc1noc(CN2CCCC(Cn3cncn3)C2)n1 (stereo unspecified),3.537
9,Cc1cc2c(=O)n3c(nc2s1)CCN(C(=O)c1cnn(C)c1C)CC3,-11.91
10,Cc1cccc(CN2CCC(c3nnsc3S(C)(=O)=O)CC2)n1,122.9
11,Cc1cccc2nc(CN3CCCC(C)C3)cc(=O)n12 (stereo unspecified),12.06
12,CNC(=O)[C@H]1C[C@H]2OCC[C@H]2N(CCOc2ccc(Cl)cc2)C1.O=C(O)C(F)(F)F,-0.765
13,CN(CCCc1ccc(C(F)(F)F)cc1)Cc1nccn1C,-12.04
14,COCC(=O)N1CCC(C(=O)N(C)CCCc2nccn2C)CC1,-11.58
15,CC(C)(C)OC(=O)N1CCN(C(=O)c2cnn3c2OCCC3)CC1,119.8
16,O=C(O)C(F)(F)F.O=C(O)C(F)(F)F.c1cncc(CN2CCCn3nnc(COCC4CC4)c3C2)c1,-24.42
17,CC(C)c1nc(CN(C)C(=O)c2cn3ccsc3n2)cs1,97.44
18,CCc1ncnc2c1CCN(Cc1ccc3c(c1)OCO3)CC2.O=C(O)C(F)(F)F,106.3
19,Cc1nnc(N2CC[C@H](OCC3CC3)[C@@H](Cc3ccccc3)C2)s1.O=C(O)C(F)(F)F,-12.39
20,CCCC1(CO)CCCN(C(=O)CN2CCN(CC)CC2)C1 (stereo unspecified),98.5
21,CCc1c(C)nc2cc(C3CCN(Cc4ccc(F)cc4)C3)nn2c1O (stereo unspecified),99.62
22,COCC(C)(CCO)NC(=O)Nc1cccc(Br)c1C (stereo unspecified),7.029
